Only some compounds are listed: those with a hit (about 3.6% of all), similar ones and a draw of the others.
Mtb betalactam: beta-lactam sensitization of Mtb H37Rv. M. tuberculosis H37Rv growth with meropenem, percent inhibition. inhibition, % at 25 µM. actives 0.27% (n = 330,000). AID 434955; call rule not given here;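 further: growth measured after seven days incubation then overnight dye step; 0% = bacteria only wells and 100% = bacteria with antibiotic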
FBA Mtb inh: inhibits M. tuberculosis FBA enzyme; P9WQA3; purified M. tuberculosis FBA, fluorescence read-out; inhibition, % at 1 µM; actives 2.3% (n = 360,000); in the data active means inhibition above about 27%;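 further: 0% = vehicle and 100% = reference inhibitor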
Target sequence (P9WQA3 whole entry, looked up): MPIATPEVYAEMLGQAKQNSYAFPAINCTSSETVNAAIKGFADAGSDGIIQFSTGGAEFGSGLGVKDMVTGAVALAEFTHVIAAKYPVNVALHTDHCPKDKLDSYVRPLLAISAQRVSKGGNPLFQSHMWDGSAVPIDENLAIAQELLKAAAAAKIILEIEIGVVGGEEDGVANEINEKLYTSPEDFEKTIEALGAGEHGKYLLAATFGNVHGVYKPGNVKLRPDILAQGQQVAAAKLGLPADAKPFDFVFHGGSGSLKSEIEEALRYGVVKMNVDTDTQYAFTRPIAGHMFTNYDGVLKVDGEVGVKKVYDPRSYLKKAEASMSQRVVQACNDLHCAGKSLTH
Mtb hypoxia inh: reduces hypoxia-regulated biosensor signal in M. tuberculosis; fluorescence inhibition, % (no concentration beside the values); M. tuberculosis hypoxia-regulated fluorescent reporter, fluorescence; actives 0.1% (n = 300,000); in the data active means fluorescence inhibition mostly above about 23%, no sharp cut-off; inactive means mostly below about 17%
GDH-TPI counter: counter-screen for M. tuberculosis FBA inhibitors: GDH-TPI coupled enzymes. AID 588335. GDH-TPI coupled enzyme counterscreen, NADH absorbance. inhibition, % at 4.8 µM. actives 1.2% (n = 360,000); in the data active means inhibition above about 30%;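 further: 0% = DMSO wells and 100% = wells lacking the enzyme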
VHR inh abs: inhibitors of human VHR1 phosphatase (DUSP3) | actives 0.52% (n = 290,000) | P51452 | inhibition, % at 13.3 µM | recombinant VHR phosphatase, pNPP absorbance; in the data active means inhibition above about 50%
An asterisk follows results filed as active; ? = inconclusive; nt = no result shown; + = active, no number.

SMILES	Mtb betalactam	FBA Mtb inh	Mtb hypoxia inh	GDH-TPI counter	VHR inh abs
O=C(CSc1nnc(CNC(=O)c2c(F)cccc2Cl)o1)Nc1ccc2c(c1)OCO2	-10	95*	-3	-3	12
CN1CCN(C(=O)C2CCC(CNS(=O)(=O)c3cccc4cccnc34)CC2)CC1 (stereo unspecified)	3	5	nt	14	11
CC(Oc1ccc2oc(-c3ccccc3)c(C(=O)O)c2c1)C(=O)O (stereo unspecified)	6	+	0	6	13
Cc1ccc(NC(=O)C2CCN(S(=O)(=O)c3c(C)noc3/C=C/N(C)C)CC2)cc1	-1	0	4	45*	8
CCOC(=O)c1sc(=S)n(-c2ccc(OC)cc2)c1N	0	0	7	11	-10
Cn1c(=NN=Cc2ccccc2OCCO)sc2ccccc21	nt	3	nt	32*	nt
Cc1c(C)c2cc(Cl)c(O)c(CN(C)C)c2oc1=O	-5	+	-7	15	0
COc1ccc(S(=O)(=O)NC(N)=NCCc2ccccc2OC)cc1	-1	191*	3	-4	18
COc1cc(C(=O)C(O)c2ccc(O)c(OC)c2)ccc1O (stereo unspecified)	nt	-3	-1	26	nt
Cc1ccccc1N(CC(=O)NC1CCCCC1)C(=O)CCCC(=O)Nc1ccccn1	-4	1	9	5	15
O=C(COC(=O)c1cc(-c2cccs2)nc2ccccc12)NCc1ccco1	-3	45*	nt	8	6
O=S1(=O)C2CC3C=C[C@]2(CN1Cc1ccc(C(F)(F)F)cc1)O3 (stereo partly specified)	nt	nt	1	nt	nt
C=CCN1C=C2C(=O)C(C)(OC(=O)c3cnc4ccccc4n3)C(=O)C=C2C=C1C=CCOC (stereo unspecified)	nt	nt	3	nt	nt
CC1CN(C(C)CO)C(=O)c2cccc(NC(=O)Cc3ccccc3)c2OC1CN(C)S(=O)(=O)c1cccs1 (stereo unspecified)	nt	nt	18	nt	nt
O=C(CN1C(=O)SC(=Cc2ccc(N3CCOCC3)cc2)C1=O)N1CCOCC1	nt	nt	8	nt	nt
CC(=NNC(=O)c1cccc(S(=O)(=O)Nc2cccc(Cl)c2)c1)c1cccs1	nt	nt	10	nt	nt
N/C(=N\NC(=O)c1cccs1)c1cc2ccccc2oc1=O	12	3	nt	42*	28
CCOc1ccc(NS(=O)(=O)c2ccc3[nH]c(=O)c(=O)[nH]c3c2)cc1	-7	-3	-6	4	48
O=C(NN=Cc1ccc2c(c1)OCO2)c1ccncc1	nt	0	nt	33*	nt
CS(=O)(=O)CCC(C(=O)Nc1ccc2c(c1)OCO2)N1Cc2ccccc2C1=O (stereo unspecified)	-2	-3	7	8	57*
O=C1C=C(c2ccc3[nH]ccc3c2)CCC1	0	-2	-6	35*	nt
O=[N+]([O-])c1ccc(/C=[N+](\[O-])[C@@H]2CCCC[C@@H]2/[N+]([O-])=C/c2ccc([N+](=O)[O-])o2)o1	100	-1	21	34*	17
CCOc1ccccc1NC=C1C(=O)OC(C)(C)OC1=O	1	-1	0	41*	44
O=[N+]([O-])c1ccc(-c2cn3c(n2)SCC3)cc1	1	1	7	37*	nt
CCC1NC(C(=O)O)Cc2c1[nH]c1ccccc21 (stereo unspecified)	-2	47*	nt	11	nt
SMILES	Mtb betalactam	FBA Mtb inh	Mtb hypoxia inh	GDH-TPI counter	VHR inh abs
C=CC[N+](C)(C)CCCNC(=O)C=NO	nt	nt	6	nt	nt
Cc1cccc(CCNC(=O)C2CCC(=O)N(Cc3ccc(Cl)cc3)C2)n1 (stereo unspecified)	-23	0	4	-8	12
CC(=O)c1ccc(NC(=O)/C(=C\c2ccco2)NC(=O)c2ccco2)cc1	-5	0	nt	31*	17
CCN(CC)c1ccc(/C=N/N2CCOCC2)cc1	0	0	nt	43*	13
O=C(N/N=C/c1c[nH]c2ccccc12)c1cc(-c2ccccc2)n[nH]1	54	-6	nt	37*	9
Cc1ccc(NC(=O)CCC(=O)NN=C/C=C/c2ccccc2)cc1	nt	nt	-7	nt	nt
Nc1ccc2nc(-c3cccs3)[nH]c2c1	8	+	3	29	13
CC(=NNC(=O)CCC(=O)NCc1ccccc1)c1ccco1	nt	nt	6	nt	nt

Bioassay records from PubChem BioAssay.
